From PubChem BioAssay come the findings set out here.

Each structure is given as a SMILES string. Calls of active or inactive are those of the source.

One assay is described as follows: optical density shifts of acrAB sulA E. coli – strain DRC41, OD650, 48 h, E. coli filamentation inducer project, primary screen (AID 1152).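 Further: E. coli MC1000 strain DRC41 lacking acrAB efflux pump and sulA.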 The following applies: higher = more signal, called active from +8 up or from −8 down.
Turning to `C=CCNC(=O)[C@H]1[C@@H]2C(=O)O[C@@H](c3ccccc3)[C@@H](c3ccccc3)N2[C@@H](c2ccc(O)cc2)[C@]12C(=O)Nc1ccc(C#CCC(C(=O)OC)C(=O)OC)cc12`, the z-score is 0.824 (inactive). Same read-out and setting: next, `C[C@]1(C(=O)O)c2ccccc2C(=O)N(Cc2cc(C(F)(F)F)cc(C(F)(F)F)c2)[C@H]1c1ccc(CO)cc1`: -0.485 (inactive).

Regarding `C=CCOC(=O)[C@H]1[C@@H]2C(=O)O[C@@H](c3ccccc3)[C@@H](c3ccccc3)N2[C@@H](c2ccc(OCCOC(=O)[C@H]3C[C@H]4C(=O)NCC(=O)N4[C@H]3c3ccc(O)cc3)cc2)[C@]12C(=O)Nc1ccccc12`, the z-score is 0.141 (inactive). On the same count and under the same terms, the figure for `COc1ccc([Si](C)(C)[C@H]2[C@H](CC(=O)N3CCC[C@H]3CO)O[C@@]3(C(=O)N(Cc4cccc(N5CCCCC5=O)c4)c4ccccc43)[C@@H]2C)cc1` is 0.499 (inactive); for `C=CCNC(=O)[C@H]1[C@@H]2C(=O)O[C@@H](c3ccccc3)[C@@H](c3ccccc3)N2[C@@H](c2ccc(O)cc2)[C@]12C(=O)N(C(=O)OCCOC)c1ccc(C#Cc3ccc(OC)cc3)cc12` it is -0.983 (inactive); for `O=C(CS)NCCCCCCNC(=O)[C@H]1C[C@H]2C(=O)NCC(=O)N2[C@H]1c1cccc(OCCO)c1` it is 0.838 (inactive). Still for that read-out and setting: the figure for `COc1cc(Cc2cc3c(c(-c4ccccc4)n2)[Si](C(C)C)(C(C)C)OC3)cc(OC)c1OC` is 0.752 (inactive). Still for that read-out and setting: next, `Cc1c(NC(=O)/C(C#N)=C/C=C/c2ccc([N+](=O)[O-])cc2)c(=O)n(-c2ccccc2)n1C`: 0.0351 (inactive); `CCOC(=O)C[C@H]1[C@H](OC(=O)c2ccccc2-c2ccccc2)[C@@H](NC(=O)CC(C)C)c2cc(OCCCO)ccc2N1C(=O)c1ccccc1`: 0.822 (inactive). For `COCCOC(=O)N1C(=O)[C@@]2(c3cc(C#CCNC(N)=O)ccc31)[C@H](c1ccc(O)cc1)N1[C@H](c3ccccc3)[C@H](c3ccccc3)OC(=O)[C@H]1[C@@H]2C(=O)N1CCc2cc(OC)c(OC)cc2C1`, the z-score was -0.872 (inactive).

Another assay in a line: probe aLefty1 binding on compound microarray – biochemical, small-molecule microarray, 635/667 nm fluorescence, primary screen (AID 1153).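 Further: score merges spot fluorescence with signal-to-noise ratio from the scanned slide images.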 The following applies: higher = more signal.
The compound `COC(=O)[C@@]1(Cc2ccc(F)cc2)[C@H]2c3cc(C(=O)N(C)C)n(CCF)c3C[C@H]2CN1C(=O)c1ccccc1` returned a composite z-score of -0.012. Same read-out and setting: the figure for `COC(=O)[C@@]1(Cc2ccccc2)[C@H]2c3cc(C(=O)N(C)C)n(Cc4ccc(Cl)c(C(F)(F)F)c4)c3C[C@H]2CN1C(=O)c1ccccc1` is 0.936.

The compound `COc1ccc(NN2C(C(O)c3ccc(F)cc3)C=CC3C(=O)N(C4CCCCC4)C(=O)C32)cc1` (stereo not given) registered a composite z-score of 0.0561.

`[N-]=[N+]=NCc1ccccc1C[C@@]1(C(N)=O)N=C(c2ccc(OCCCO)cc2)O[C@@H]1c1ccccc1N=[N+]=[N-]` registered a composite z-score of 0.045. Same read-out and setting: next, `O=C1O[C@H](c2ccccc2)[C@H](c2ccccc2)N2[C@H]1[C@@H](C(=O)Nc1nc3ccccc3s1)[C@]1(C(=O)Nc3ccccc31)[C@H]2c1ccccc1OCCO`: 0.347; `CC(C)c1ccc(NN2C(C(O)C(C)c3ccccc3)C=CC3C(=O)N(c4ccccc4)C(=O)C32)cc1` (stereo not given): 1.24; `COCCCNC(=O)[C@]1(Cc2ccccc2N=[N+]=[N-])N=C(c2ccc(OCCCO)cc2)O[C@@H]1c1ccccc1`: 0.749.

Compound `COC(=O)[C@@]1(Cc2ccc(OC)cc2)[C@H]2c3cc(C(=O)N(C)C)n(Cc4c(CO)[nH]cc(C)c4=O)c3C[C@H]2CN1C(=O)c1ccccc1` displayed a composite z-score of 0.318. In turn, `COC(=O)C(CC#Cc1ccc2c(c1)[C@]1(C(=O)N2)[C@H](c2ccc(OCCO)cc2)N2[C@H](c3ccccc3)[C@H](c3ccccc3)OC(=O)[C@H]2[C@@H]1C(N)=O)C(=O)OC` gave a composite z-score of 0.0319.

Take `O=C1N(Cc2ccccc2)Cc2ccccc2C[C@@]12COC(c1ccc(OCCCO)cc1)=N2`: the composite z-score came out at 0.179.

Compound `COCCCNC(=O)[C@@]1(c2ccc([N+](=O)[O-])cc2)CC(=O)N(C2CCCCC2)[C@@H]1c1ccc(CO)cc1I` returned a composite z-score of -0.208. Same read-out and setting: next, `CO[C@H]1O[C@H](CO)[C@@H](OC(=O)Nc2ccccc2)[C@@H]2OC(=O)[C@@H](Cc3ccccc3)C/C=C/C[C@H](Cc3ccccc3)C(=O)O[C@@H]12`: -0.093; `O=C1O[C@@H](c2ccccc2)[C@@H](c2ccccc2)N2[C@@H](c3ccc(OCCO)cc3)[C@]3(C(=O)Nc4ccc(C#CC5=CCCCC5)cc43)[C@@H](C(=O)Nc3nc4ccccc4s3)[C@H]12`: -0.0857. Same read-out and setting: next, `COCCOC(=O)N1C(=O)[C@@]2(c3cc(C#CC4(O)CCCCCC4)ccc31)[C@H](C(N)=O)[C@H]1C(=O)O[C@H](c3ccccc3)[C@H](c3ccccc3)N1[C@@H]2c1ccc(OCCO)cc1`: 0.0861; `COC(=O)C(CC#Cc1ccc2c(c1)[C@]1(C(=O)N2)[C@H](C(N)=O)[C@H]2C(=O)O[C@H](c3ccccc3)[C@H](c3ccccc3)N2[C@@H]1c1ccccc1OCCO)C(=O)OC`: 0.0622; `Cc1ccc(S[C@]2(C(=O)NCC(C)C)CC(=O)N(C(C)C)[C@@H]2c2ccc(CO)cc2I)cc1`: 0.245. Same read-out and setting: next, `CN1C2C=C(c3ccc(CO)cc3)C(C3C(=O)N(C(N)=O)C(=O)C32)C1C1CC1` (stereo not given): -0.104; `[N-]=[N+]=NCc1ccccc1[C@H]1OC(c2ccc(OCCCO)cc2)=N[C@@]1(CCS(=O)(=O)c1ccccc1)C(=O)O`: 0.328. In turn, `COC(=O)[C@@]1(Cc2ccc(F)cc2)[C@H]2c3cc(C(=O)N4CCCC4)n(Cc4ccc(OC(F)(F)F)cc4)c3C[C@H]2CN1C(=O)c1ccccc1` displayed a composite z-score of -0.0141. Still for that read-out and setting: the figure for `C[N+](C)(C)CCCC[C@@H]1NC(=O)[C@H]2C[C@@H](C(=O)O)[C@@H](c3ccc(O)cc3)N2C1=O` is 0.0437. Same read-out and setting: the figure for `CN1C(=O)C2CC=C(C3=CCO[C@@H]3[C@H]3CCCN3S(=O)(=O)c3ccccc3[N+](=O)[O-])CC2C1=O` (stereo not given in full) is -0.191; for `COC(=O)[C@@]1(Cc2ccc(F)cc2)[C@H]2c3cc(C(=O)N4CCCC4)n(Cc4ccc(C(F)(F)F)nc4)c3C[C@H]2CN1C(=O)c1ccccc1` it is 0.93; for `C=C(CCCC)/C(=C/C[C@@H](OC(C)=O)c1cccc(OCCO)c1)c1cc(C(=O)OC)ccc1OC` it is -0.0969. Still for that read-out and setting: next, `O=C/C=C/c1ccc(-c2ccccc2)cc1`: -0.0186; `O=C1O[C@H](c2ccccc2)[C@H](c2ccccc2)N2[C@H]1[C@@H](C(=O)N1CCCCCCC1)[C@]1(C(=O)Nc3ccc(C#CCCO)cc31)[C@H]2c1ccc(O)cc1`: 3.06; `C=CCNC(=O)[C@H]1[C@@H]2C(=O)O[C@@H](c3ccccc3)[C@@H](c3ccccc3)N2[C@@H](c2ccc(O)cc2)[C@]12C(=O)Nc1ccc(C#CCC(C(=O)OC)C(=O)OC)cc12`: -0.188. For the compound `C[C@]1(C(=O)O)c2ccccc2C(=O)N(Cc2cc(C(F)(F)F)cc(C(F)(F)F)c2)[C@H]1c1ccc(CO)cc1`, the composite z-score was -0.0479. Same read-out and setting: next, `C=CCOC(=O)[C@H]1[C@@H]2C(=O)O[C@@H](c3ccccc3)[C@@H](c3ccccc3)N2[C@@H](c2ccc(OCCOC(=O)[C@H]3C[C@H]4C(=O)NCC(=O)N4[C@H]3c3ccc(O)cc3)cc2)[C@]12C(=O)Nc1ccccc12`: 1.09.

The compound `COc1ccc([Si](C)(C)[C@H]2[C@H](CC(=O)N3CCC[C@H]3CO)O[C@@]3(C(=O)N(Cc4cccc(N5CCCCC5=O)c4)c4ccccc43)[C@@H]2C)cc1` gave a composite z-score of 0.0799. Same read-out and setting: the figure for `C=CCNC(=O)[C@H]1[C@@H]2C(=O)O[C@@H](c3ccccc3)[C@@H](c3ccccc3)N2[C@@H](c2ccc(O)cc2)[C@]12C(=O)N(C(=O)OCCOC)c1ccc(C#Cc3ccc(OC)cc3)cc12` is 0.216; for `O=C(CS)NCCCCCCNC(=O)[C@H]1C[C@H]2C(=O)NCC(=O)N2[C@H]1c1cccc(OCCO)c1` it is 0.0797; for `COc1cc(Cc2cc3c(c(-c4ccccc4)n2)[Si](C(C)C)(C(C)C)OC3)cc(OC)c1OC` it is 0.0299. In the case of `Cc1c(NC(=O)/C(C#N)=C/C=C/c2ccc([N+](=O)[O-])cc2)c(=O)n(-c2ccccc2)n1C`, the composite z-score amounted to 0.277. Still for that read-out and setting: the figure for `CCOC(=O)C[C@H]1[C@H](OC(=O)c2ccccc2-c2ccccc2)[C@@H](NC(=O)CC(C)C)c2cc(OCCCO)ccc2N1C(=O)c1ccccc1` is 0.0816; for `COCCOC(=O)N1C(=O)[C@@]2(c3cc(C#CCNC(N)=O)ccc31)[C@H](c1ccc(O)cc1)N1[C@H](c3ccccc3)[C@H](c3ccccc3)OC(=O)[C@H]1[C@@H]2C(=O)N1CCc2cc(OC)c(OC)cc2C1` it is 0.208.
